# From the supplement of paper PMC8728848
# Many of the other results were omitted from the sample, so the strongest signals are more common in it than they were.
# Tests used:
# Assay in all cases: glycan array binding signal (z-score within array); higher = stronger binding
# Settings in all cases: glycan notation: IUPAC condensed, linker removed
# [1] = biological target: Neu5Ac(a2-3)Gal(b1-3)GlcNAc(b1-3)Gal(b1-3)GlcNAc
# How it was run: (§1)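 The binding signal is a Z-score computed within each array and averaged over linkers. Arrays of the same protein sequence at different concentrations or buffers were also averaged together. Data originate from 3228 arrays in the Consortium for Functional Glycomics database, kept only where the protein sequence was available.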
# [2] = biological target: Neu5Ac(a2-3)Gal(b1-3)GlcNAc(b1-3)GalNAc
# How it was run: as §1
# [3] = biological target: Neu5Ac(a2-3)Gal(b1-3)GlcNAc(b1-4)Gal(b1-4)Glc
# How it was run: as §1
# Neu5Ac(a2-3)Gal(b1-4)Glc = biological target: Neu5Ac(a2-3)Gal(b1-4)Glc
# How it was run: as §1
# [4] = biological target: Neu5Ac(a2-3)Gal(b1-4)GlcNAc(b1-2)Man
# How it was run: as §1
# [5] = biological target: Neu5Ac(a2-3)Gal(b1-4)GlcNAc(b1-6)GalNAc
# How it was run: as §1
# Neu5Ac(a2-6)Gal(b1-4)Glc = biological target: Neu5Ac(a2-6)Gal(b1-4)Glc
# How it was run: as §1
# [6] = biological target: Neu5Ac(a2-6)Gal(b1-4)GlcNAc(b1-2)Man(a1-6)Man(b1-4)GlcNAc(b1-4)GlcNAc
# How it was run: as §1
# [7] = biological target: Neu5Ac(a2-6)Gal(b1-4)GlcNAc(b1-2)Man(a1-6)[GlcNAc(b1-2)Man(a1-3)]Man(b1-4)GlcNAc(b1-4)GlcNAc
# How it was run: as §1
# [8] = biological target: Neu5Ac(a2-6)Gal(b1-4)GlcNAc(b1-3)[Neu5Ac(a2-6)Gal(b1-4)GlcNAc(b1-6)]GalNAc
# How it was run: as §1
# [9] = biological target: Neu5Ac(a2-8)Neu5Ac(a2-8)Neu5Ac(a2-3)[GalNAc(b1-4)]Gal(b1-4)Glc
# How it was run: as §1
# [10] = biological target: Neu5Gc(a2-3)Gal(b1-4)[Fuc(a1-3)]GlcNAc
# How it was run: as §1
# [11] = biological target: Neu5Gc(a2-6)Gal(b1-4)GlcNAc
# How it was run: as §1
# [12] = biological target: Neu5Gc(a2-8)Neu5Gc(a2-3)Gal(b1-4)GlcNAc
# How it was run: as §1
binder,measurement,setting,value
"GroEL (Clostridium difficile), Q18CT5 (protein) MAKEIKFSEETRRALEAGVNKLADTVKVTLGPKGRNVILDKKFGSPLITNDGVTIAKEIELEDRFENMGAQLVKEVATKTNDVAGDGTTTATVLAQAIIREGLKNVTAGANPILLRKGIQKAVTVAVEELKNQSRIVETQEAISQVASISAGDEEVGKLIAEAMEIVGKDGVITVEESQTMNTELDAVEGMQFDRGFVSAYMVTDVDKMEAVLNDPYILITDKKISNIQELLPVLEQIVQQGKKLLIIAEDVEGEALSTLVVNKLRGTFDVVAVKAPGFGDRRKEMLQDIAILTGAQVISEELGYDLKEADLSMLGRASSVKVTKESTTIVDGSGDKKAIEDRVTQIKHQVEQTTSDFDREKLMERLAKLAGGVAVVKVGAATEVELKERKLRIEDALNATRAAVEEGIVAGGGTAFVSVIPAIGTLIESLEGEVKLGAQIVKKALEEPLRQIAINAGLEGAVIVQNVVNSEAETGFDALNEKYVNMIEAGIVDPTKVSRSALQNAASIASTFLTTEAAVADLPEKEDAGMPGMGGGMPGMM",glycan array binding signal (z-score),[1],-0.917
same,glycan array binding signal (z-score),[2],0.139
same,glycan array binding signal (z-score),[3],2.65
same,glycan array binding signal (z-score),Neu5Ac(a2-3)Gal(b1-4)Glc,0.753
same,glycan array binding signal (z-score),[4],0.243
same,glycan array binding signal (z-score),[5],-0.601
same,glycan array binding signal (z-score),Neu5Ac(a2-6)Gal(b1-4)Glc,0.455
same,glycan array binding signal (z-score),[6],-0.426
same,glycan array binding signal (z-score),[7],-0.085
same,glycan array binding signal (z-score),[8],-1.37
same,glycan array binding signal (z-score),[9],-0.254
same,glycan array binding signal (z-score),[10],-0.437
same,glycan array binding signal (z-score),[11],1.41
same,glycan array binding signal (z-score),[12],-0.482
